Screening data (PubChem BioAssay)
PI5P4Ka inh: qHTS for Inhibitors of phosphatidylinositol 5-phosphate 4-kinase (PI5P4K). Phosphatidylinositol 5-phosphate 4-kinase type-2 alpha (Homo sapiens), P48426. PI5P4Kalpha enzyme, ADP-Glo luminescence, 60 min; hits give low values. max response, %. actives 1.2% (n = 330,000); active means max response of -50% or lower; inconclusive means between -30% and -50%; inactive means -30% or higher; further: value at the top dose of about 77 µM; on the % scale 0 is the no-effect control and ±100 the full control effect
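PI5P4Kalpha ADP-Glo assay; 5 microM ATP final; 60 min RT reaction; HEPES pH 7.4/EGTA/CHAPS, 5% DMSO; controls lacking substrate or enzyme; luminescent end-point.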
Pol beta inh: qHTS Assay for Inhibitors of DNA Polymerase Beta | P06746 | Pol beta primer extension/strand displacement, fluorescence kinetic | Potency, µM (highest dose often 114 µM), for the others: top-dose activity change, negative = inhibition, hits mostly inhibitors | actives 1.3% (n = 340,000) | AID 485314, 2010; further: potency means the concentration at half of the fitted maximal effect; on the % scale 0 is the no-effect control and ±100 the full control effect
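Reaction started by 50 nM substrate onto compound-treated Pol beta (10 nM, 15 min preincubation, room temperature); plates read at 0 min and 10 min. Normalized concentration-effect data fitted by four-parameter Hill equation.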
Pol eta inh: qHTS for Inhibitors of Polymerase Eta; DNA polymerase eta (Homo sapiens), Q9Y253; recombinant Pol eta, fluorescent DNA replication assay; Potency, µM (doses to about 114 µM), for the others: top-dose activity change, negative = inhibition, hits mostly inhibitors; actives 1.2% (n = 390,000); AID 588591, 2011; further: potency means the concentration at half of the fitted maximal effect; on the % scale 0 is the no-effect control and ±100 the full control effect
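Pol eta (10 nM) was preincubated with compounds for 15 min at room temperature, after which fluorescent replication substrate (50 nM final) was added to start the reaction. Fluorescence was read kinetically at 0 and 10 min.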
Pol iota inh: qHTS for Inhibitors of Polymerase Iota; AID 588590, 2011; actives 1% (n = 390,000); Potency, µM (titrated, usually from 115 µM), without a hit: at the top dose activity, negative = inhibition, usual class: inhibitors; DNA polymerase iota (Homo sapiens), Q9UNA4; Pol iota fluorescent replication assay, 10 min; further: potency means the concentration at half of the fitted maximal effect
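Pol iota at 10 nM preincubated 15 min with compounds at room temperature; reaction started with fluorescent substrate, 50 nM final. Fluorescence read kinetically at 0 and 10 min; buffer-only wells as negative control.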
POLK inh: qHTS for Inhibitors of Polymerase Kappa; Potency, µM (top dose mostly 107 µM), for the others: at the highest dose activity, negative = inhibition, usual class: inhibitors; AID 588579, 2011; DNA polymerase kappa (Homo sapiens), Q9UBT6; actives 0.53% (n = 400,000); purified Pol kappa, fluorescent DNA synthesis assay, 10 min; further: potency means the concentration at half of the fitted maximal effect; on the % scale 0 is the no-effect control and ±100 the full control effect
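Kinetic fluorescence screen: compound preincubated 15 min RT with 10 nM enzyme; 50 nM substrate (final) initiates; reads at 0/10 min.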
WRN inhibitor: qHTS for Inhibitors of WRN Helicase; Bifunctional 3'-5' exonuclease/ATP-dependent helicase WRN (Homo sapiens), Q14191; WRN helicase unwinding, fluorescent forked duplex, kinetic; Potency, µM (doses to about 114 µM), for the others: at the highest dose activity change, negative = inhibition, hits mostly inhibitors; actives 0.46% (n = 360,000); AID 651768, 2012; further: potency means the concentration at half of the fitted maximal effect; on the % scale 0 is the no-effect control and ±100 the full control effect; nearly all actives have a fitted effect of over 55% in size
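WRN at 20 nM final was preincubated with compound for 15 min at room temperature; reaction started with 100 nM forked duplex oligonucleotide carrying fluorophore and quencher plus 2 mM ATP (final). Unwinding followed kinetically by red fluorescence (ex 525/em 598 nm).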
An asterisk follows results filed as active; ? = inconclusive; . = no result shown; [ ] = remark or other dose. Sampled rows, rich in hits. Any-hit rate of the full collection: about 2.8%. Unless noted, the call rests on the fitted dose curve; in most records, active means well fitted curve in the direction sought with a large enough effect; inconclusive means small, poorly fitted or top-dose-only effect, or another doubt; inactive means no such curve, though single readings can be large; an effect the other way counts as inactive or inconclusive.

SMILES	PI5P4Ka inh	Pol beta inh	Pol eta inh	Pol iota inh	POLK inh	WRN inhibitor
CC(C)CC1C(=O)N(Cc2cn(CC3CCCCC3)nn2)CCS(=O)(=O)N1Cc1ccc(-c2cccc(CO)c2)cc1 (stereo unspecified)	0	.	-11%	.	.	-10%
O=C(CNC(=O)c1ccc2c(c1)OCO2)N/N=C/c1cc(Br)ccc1O	10	45µM*	-6%	-18%	-13%	-14%
COc1ccc2c(c1)c(/C=C/c1cc[n+](C)cc1)cn2C	-3	89µM*	-15%	?	-19%	-36%
COc1ccc(C(=O)/C=C/c2cc(C(=O)O)cc3c2OCOC3)c(O)c1	-29	?	50µM*	?	-27%	?
COc1ccc(/C=N\NC(=O)c2ccc(=O)[nH]n2)cc1O	6	13µM*	-10%	32µM*	?	-17%[11.6 µM]
C/C(=N/NC(=O)CNC(=O)c1ccccc1F)c1ccc2c(c1)CCCC2	-67*	-1%	-3%	69%	-7%	-3%
CCNc1ncc2nc(-c3ccc(Cl)cc3)c(=O)n(-c3ccc(OC)cc3)c2n1	.	.	.	.	1%[60.1 µM]	.
CCN(c1ccccc1)S(=O)(=O)c1c(-c2ccc(C)cc2)csc1C(=O)OC	.	-1%	-16%	?	0%	.
Cc1[nH][nH]c(=O)c1C(c1ccc(-c2ccc(Cl)c(Cl)c2)o1)c1c(C)[nH][nH]c1=O	-18	-13%	?	3.5µM*	1%	0%
Cn1c(O)c(/C=N/NC(=O)c2cc3ccccc3cc2O)c2ccccc21	-27	?	-20%	?	-23%	-24%
Cc1ccccc1-n1c(=O)/c(=C\c2ccco2)s/c1=C(/C#N)C(=O)Nc1ccccc1	-22	12%	-3%	-2%	-31%	-13%
NC(=O)c1ccsc1NC(=O)COC(=O)c1cc(=O)[nH]c2ccccc12	3	.	40µM*	?	-16%	?
Cc1cc(C)nc(SCC(=O)Nc2ccccc2[N+](=O)[O-])n1	.	23%	0%	14%	-9%	-5%
COc1ccc(C=C2CS(=O)(=O)CC(=Cc3ccc(OC)cc3)C2=O)cc1	1	.	50µM*	.	.	-1%
CCc1nn(Cc2cccc(F)c2)c(=O)c2cc3cc(C)ccc3n12	.	23%	-13%	11%	-5%	.
COCC(=O)N(C)C[C@H]1N[C@@](C)(C(=O)OC)[C@H]2C(=O)N(Cc3ccccc3)C(=O)[C@@H]12	-2	.	-4%	4%	0%	-1%
CCc1ccc(CNC(=O)Cn2nc(C)n3c(cc4cc(C)ccc43)c2=O)cc1	.	2%	-1%	18%	-21%	.
Cc1ccc2c(c1)Oc1ccc(NC(=O)CCl)cc1C(=O)N2	7	14%	79µM*	-25%	1%	-4%
O=c1c(Cl)c(N/N=C/c2ccc(Cl)cc2)cnn1-c1ccccc1	3	18µM*	?	28µM*	?	?
CCOC(=O)Cc1cnc(NC(=O)CSc2nc(C(C)C)cc(=O)[nH]2)s1	8	0%	0%	25%	-14%	-10%
CCOc1cc(Br)cc(C2NC(=O)c3c(sc4c3CCN(C)C4)N2)c1O (stereo unspecified)	.	6%	-6%	-10%	?	.
NC(=O)C(=CNc1nc(-c2ccc(Cl)c(Cl)c2)cs1)C(N)=O	.	1.4µM*	.	.	.	.
COc1ccc(-c2nnc(SCC(=O)Nc3cccc(F)c3)s2)cc1	.	35µM*	-6%	-10%	-13%[60.1 µM]	.
CC(C)C(=O)Nc1ccc(-c2nnc(-c3ccccc3)o2)cc1	2	45µM*	1%	10%	4%	-7%
CN(c1ccccc1)S(=O)(=O)c1nnc(NC(=O)COc2ccccc2)s1	-30	?	?	79µM*	-15%	-7%[11.6 µM]
SMILES	PI5P4Ka inh	Pol beta inh	Pol eta inh	Pol iota inh	POLK inh	WRN inhibitor
CCCCOC(=O)n1c(=S)oc2cc(Cl)ccc21	-55*	3%	9%	8%	0%	2%
O=C(CSc1ccc(-c2ccco2)nn1)NC1CCCCC1	?	22µM*	?	?	?	-28%
COc1cc2cncc(Cc3ccccc3)c2cc1O	-7	.	-17%	40%	-3%	-8%
Cc1cc(C)nc(SCc2ccc(C(=O)N/N=C/c3ccc(C(=O)O)cc3)cc2)n1	4	0%	3%	65%	-11%	-4%
O=C(Nc1ccc(O)cc1)/C(=C\C=C\c1ccccc1)NC(=O)c1ccccc1	3	-15%	-2%	-2%	-8%	-10%
CSc1ccc(/C=C(\C(=O)O)c2ccc(S(=O)(=O)N3CCCCC3)s2)cc1	-28	?	?	?	-26%	-11%[57.1 µM]
Cc1cccc(Cc2cnc(N3C(=N)SC(c4ccccc4)C3=O)s2)c1 (stereo unspecified)	-55*	-25%	-1%	-27%	-33%	-34%
O=C(O)Cn1cc(/C=c2/sc3nc4ccccc4n3c2=O)c2ccccc21	?	4%	79µM*	17%	?	?
C[N+]1=C(/C=C/Nc2ccccc2Cl)C(C)(C)c2ccccc21	1	27%	?	-1%	2%	-31%[57.1 µM]
CCn1c(SCC(=O)c2ccc3c(c2)Cc2ccccc2-3)nnc1-c1ccc(N)cc1	.	-1%	-5%	8%	6%	-6%
O=S1(=O)CCS(=O)(=O)C1c1ccccc1	6	.	-21%	104%	1%	-17%
CCCCN(CCCC)c1ccc(C(=O)c2ccccc2C(=O)O)c(O)c1	.	89µM*	-2%	-43%	-6%	-9%
CCOc1cccc(CNc2ccc(O)cc2)c1OCc1ccccc1Cl	-19	-9%	?	8.9µM*	-24%	?
COc1ccc([C@H]2Oc3cc(O)cc(O)c3C(=O)C2[C@@H]2C(=O)c3c(O)cc(O)cc3O[C@@H]2c2ccc(OC)cc2)cc1 (stereo partly specified)	-58*	?	-17%	-14%	-26%	-6%
COc1ccc(N2C(=O)CC(S/C(N)=N/N=C/c3ccnc4ccccc34)C2=O)cc1 (stereo unspecified)	.	33%	.	.	.	.
